# Measured values as given in PubChem BioAssay (NCATS).
# Records with an inconclusive call do not appear. Calls of active or inactive are those of the source. Unless noted, the call rests on the fitted dose curve; in most records, active means well fitted curve in the direction sought with a large enough effect; inconclusive means small, poorly fitted or top-dose-only effect, or another doubt; inactive means no such curve, though single readings can be large; an effect the other way counts as inactive or inconclusive.
# Columns and labels:
# [1] = qHTS Assay for Identifying Gametocytocidal Compounds (AID 743244);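 further: on the % scale 0 is the no-effect control and ±100 the full control effect; actives lower the fluorescent signal which means gametocytes are killed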; details: P. falciparum 3D7 stage III-V gametocytes, alamarBlue, 72 h; max response: stronger effect = lower value
# Summary of the method: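 A resazurin-based viability read-out was applied to mature P. falciparum gametocytes: 72 h compound treatment, then 24 h dye incubation, with falling fluorescence signalling gametocytocidal effect.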
# [2] = molecular target: Arylsulfatase A (Homo sapiens) (UniProt P15289); assay: qHTS screen for enhancers of Arylsulfatase A (ASA1): LOPAC Validation Assay (AID 720538); details: ASA enzyme activity, LOPAC qHTS enhancer assay; at 57.5 µM (top of the series)
# Summary of the method: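 MLD patient fibroblasts (SV40, ASA-I179S), 1536-well; adhere 6 hrs; cpd 48h, 37 degree C, 5% CO2; pNCS 0.5mM final in lysis buffer, 14h RT; stop 1N NaOH final; fluor. Ex525/Em598.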
# [3] = qHTS for compounds that reverse cellular toxicity of Amyloid beta (A-beta) peptide in yeast: LOPAC Validation Assay (AID 720559);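 further: plate controls were DMSO for no effect and equimolar ferric chloride plus clioquinol rescue for full effect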
# Summary of the method: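 Medium dispensed, compounds pinned, A-beta yeast suspension added; plates held at 30 C for 48 hr; absorbance measured at 600 nm to gauge growth; values scaled between DMSO and FeCl3/clioquinol (equimolar) controls.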
# [4] = qHTS for Activators of Parkin Expression: LOPAC Validation Assay (NLuc Reporter) (AID 720572)
# Summary of the method: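 Neuronal cells with a Parkin promoter-driven FLuc/NLuc coincidence reporter were treated 24 h at 37 C in 7-point dose response (LOPAC). NLuc luminescence read after FLuc; signals normalized to DMSO and positive control (100%).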
# [5] = qHTS for Activators of Parkin Expression: LOPAC Validation Assay (FLuc Reporter) (AID 720573)
# Summary of the method: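 Cells seeded, 24 h; compounds pinned, 7-pt dose response; 24 h at 37 C/5% CO2; volume reduced; FLuc reagent 10 min RT; luminescence read. Normalization: DMSO = 0, positive control = 100%.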
# [6] = molecular target: T1, Hexokinase-4 (Homo sapiens) + Glucokinase regulatory protein (Homo sapiens) (UniProt P35557+Q14397); assay: qHTS assay for inhibitors of recombinant human GCK-GKRP interaction: Diaphorase-coupled assay (AID 743205)
# Summary of the method: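 25 mM Hepes pH 7.6, 5 mM glucose, 0.4 mM ATP, 4 U/ml G6PDH; 10 nM each GST-GCK/FLAG-GKRP. Kinetic fluorescence read, 1/min × 30 min. Normalized: DMSO ± enzyme = max/min.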
# [7] = molecular target: T1, Hexokinase-4 (Homo sapiens) + Glucokinase regulatory protein (Homo sapiens); assay: qHTS assay for inhibitors of recombinant human GCK-GKRP interaction: ADP-Glo assay (AID 743206);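 further: plate controls were DMSO plus enzyme for no effect and no enzyme for full effect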
# Summary of the method: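 GST-GCK and FLAG-GKRP (15 nM each in the dispensed mix, with 2 uM S6P) react with 0.4 mM ATP and 5 mM glucose (final) in Hepes pH 7.6 for 60 min at room temperature. ADP is measured by ADP-Glo luminescence.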
# [8] = molecular target: T1, Hexokinase-4 (Homo sapiens) + Glucokinase regulatory protein (Homo sapiens); assay: qHTS assay for inhibitors of recombinant human GCK-GKRP interaction: HTRF assay (AID 743207);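 further: 0% = DMSO with GCK present and -100% = DMSO wells lacking GCK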
# Summary of the method: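 5 nM GST-GCK + 5 nM FLAG-GKRP + 2 uM S6P, pH 7.1 buffer (25 mM Hepes, 2 mM MgCl2, 25 mM KCl, 1 mM DTT, Tween/BSA); pin-transferred cpd; anti-FLAG XL665/anti-GST K; 60 min RT; HTRF.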
# [9] = molecular target: Tyrosine-protein kinase Yes (Homo sapiens) (UniProt P07947); assay: qHTS for small molecule inhibitors of Yes1 kinase: Primary Screen (AID 686947);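 further: plate controls were DMSO with enzyme for no effect and no-enzyme DMSO wells for full effect; nearly all actives have a fitted effect of over 60% in size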
# Summary of the method: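 ADP-Glo luminescence readout; final 4 nM Yes1, 0.1 mM ATP, 0.3 mg/mL poly(E4Y), Tris pH 7.5, MgCl2, DTT, Brij-35. 20 min compound preincubation, 60 min reaction at RT. Normalized to DMSO wells with and without enzyme.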
# [10] = qHTS for small molecule inhibitors of Yes1 kinase: Counter Assay (AID 686950);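 further: no kinase present so only ADP-Glo detection of a fixed ADP amount is tested; luminescence from ADP-Glo reporting ADP in a fixed ATP and ADP mixture; 0% = DMSO wells with ATP plus ADP and -100% = ATP-only wells without ADP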
# Summary of the method: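 Enzyme-free detection counter-screen: compounds preincubated 20 min in buffer, then 0.08 mM ATP plus 0.02 mM ADP added for 60 min at room temperature; ADP-Glo luminescence. Buffer 50 mM Tris pH 7.5, 10 mM MgCl2, 150 mM NaCl; normalized to ATP+ADP and ATP-only controls.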
# [11] = qHTS profiling for inhibitors of Plasmodium falciparum (3D7) proliferation (AID 743322; call rule not given here;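 further: infected erythrocytes exposed to compound for 72 h before lysis; 100% = DMSO vehicle wells and 0% = 0.29 µM artemisinin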); details: P. falciparum 3D7 proliferation; at 28.7 µM (top of the series) unless noted
# Summary of the method: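 Erythrocytes infected with P. falciparum (0.3% parasitemia, 2.5% hematocrit) incubated with compounds 72 h at 37 C, 5% CO2. Lysis with saponin/Triton buffer containing SYBR Green I, overnight at room temperature in the dark; DNA fluorescence (485/535 nm) normalised to 0.29 uM artemisinin and DMSO.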
# [12] = qHTS profiling for inhibitors of Plasmodium falciparum (DD2) proliferation (AID 743323; call rule not given here); details: lower = more inhibition; at 28.7 µM (top of the series) unless noted
# Summary of the method: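 Parasite DNA quantified by SYBR Green fluorescence (ex 485, em 535 nm) after saponin/Triton lysis and overnight dark incubation. Cultures: 0.3% parasitemia, 2.5% hematocrit, 72 h, 37 C; data scaled between DMSO and 0.29 uM artemisinin.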
# T1 sequence (P35557 whole entry, looked up): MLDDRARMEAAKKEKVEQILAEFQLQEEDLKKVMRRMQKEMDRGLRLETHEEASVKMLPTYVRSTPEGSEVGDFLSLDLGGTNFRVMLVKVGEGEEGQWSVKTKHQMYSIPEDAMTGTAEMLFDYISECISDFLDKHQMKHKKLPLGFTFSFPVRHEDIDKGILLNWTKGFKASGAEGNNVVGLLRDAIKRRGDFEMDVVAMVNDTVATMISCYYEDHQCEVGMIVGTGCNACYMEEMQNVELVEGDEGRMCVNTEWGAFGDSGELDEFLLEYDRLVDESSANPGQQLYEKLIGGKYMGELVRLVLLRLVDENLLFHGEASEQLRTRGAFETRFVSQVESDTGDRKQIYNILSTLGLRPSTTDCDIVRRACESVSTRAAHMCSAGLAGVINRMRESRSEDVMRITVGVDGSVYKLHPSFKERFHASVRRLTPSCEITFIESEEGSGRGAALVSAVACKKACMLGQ
# T1 sequence (Q14397 whole entry, looked up): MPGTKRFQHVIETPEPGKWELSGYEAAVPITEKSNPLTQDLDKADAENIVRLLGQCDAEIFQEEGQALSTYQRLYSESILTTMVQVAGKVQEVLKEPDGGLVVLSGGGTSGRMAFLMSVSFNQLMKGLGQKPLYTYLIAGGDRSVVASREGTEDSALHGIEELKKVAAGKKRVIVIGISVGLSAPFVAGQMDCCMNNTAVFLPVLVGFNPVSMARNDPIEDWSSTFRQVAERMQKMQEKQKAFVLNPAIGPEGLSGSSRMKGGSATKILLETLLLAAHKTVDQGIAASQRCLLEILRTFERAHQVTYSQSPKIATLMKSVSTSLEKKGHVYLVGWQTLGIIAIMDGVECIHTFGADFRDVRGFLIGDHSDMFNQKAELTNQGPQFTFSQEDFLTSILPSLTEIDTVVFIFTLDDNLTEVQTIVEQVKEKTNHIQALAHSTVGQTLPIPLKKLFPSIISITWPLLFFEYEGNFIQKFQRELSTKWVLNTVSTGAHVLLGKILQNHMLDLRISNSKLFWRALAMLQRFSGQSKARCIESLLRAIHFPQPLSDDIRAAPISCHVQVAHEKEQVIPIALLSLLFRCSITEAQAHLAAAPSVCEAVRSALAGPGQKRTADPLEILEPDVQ
# Chain of Arylsulfatase A (Homo sapiens) (P15289 whole entry, looked up): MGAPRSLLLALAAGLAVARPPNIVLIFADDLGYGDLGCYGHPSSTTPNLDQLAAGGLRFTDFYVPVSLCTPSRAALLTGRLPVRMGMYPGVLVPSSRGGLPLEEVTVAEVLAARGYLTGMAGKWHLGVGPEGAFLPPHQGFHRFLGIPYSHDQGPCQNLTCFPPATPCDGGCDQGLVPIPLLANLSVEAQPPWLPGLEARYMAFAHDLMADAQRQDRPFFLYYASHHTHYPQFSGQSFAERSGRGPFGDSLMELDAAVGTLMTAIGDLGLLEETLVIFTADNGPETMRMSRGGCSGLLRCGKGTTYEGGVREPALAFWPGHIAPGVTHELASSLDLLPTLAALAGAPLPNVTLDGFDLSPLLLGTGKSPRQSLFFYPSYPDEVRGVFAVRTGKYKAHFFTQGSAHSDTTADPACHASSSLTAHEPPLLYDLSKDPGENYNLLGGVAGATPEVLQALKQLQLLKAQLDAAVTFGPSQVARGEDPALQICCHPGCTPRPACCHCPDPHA
# Chain of Tyrosine-protein kinase Yes (Homo sapiens) (P07947 whole entry, looked up): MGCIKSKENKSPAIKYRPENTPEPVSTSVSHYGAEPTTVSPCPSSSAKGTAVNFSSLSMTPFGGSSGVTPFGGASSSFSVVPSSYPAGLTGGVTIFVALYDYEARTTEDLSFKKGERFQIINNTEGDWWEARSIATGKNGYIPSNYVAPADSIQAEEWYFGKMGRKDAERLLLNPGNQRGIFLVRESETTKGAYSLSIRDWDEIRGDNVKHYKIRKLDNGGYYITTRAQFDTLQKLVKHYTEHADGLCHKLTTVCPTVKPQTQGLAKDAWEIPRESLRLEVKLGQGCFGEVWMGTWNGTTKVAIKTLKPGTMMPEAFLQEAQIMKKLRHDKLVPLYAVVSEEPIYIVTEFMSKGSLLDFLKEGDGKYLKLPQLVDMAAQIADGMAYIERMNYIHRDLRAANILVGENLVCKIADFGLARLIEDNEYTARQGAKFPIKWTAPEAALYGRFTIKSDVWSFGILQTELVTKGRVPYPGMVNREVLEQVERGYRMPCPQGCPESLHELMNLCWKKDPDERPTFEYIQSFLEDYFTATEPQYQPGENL
compound,measurement,setting,value
COc1ccc(-c2nc3ccc(C4=NNC(=O)CC4C)cc3[nH]2)cc1 (stereo unspecified),max response,[1],13.2% (inactive)
NCC1CCC(C(=O)O)CC1 (stereo unspecified),max response,[1],-0.776% (inactive)
C[C@H]1O[C@@H](n2cc(F)c(=O)[nH]c2=O)[C@H](O)[C@H]1O,outcome,[2],inactive; inhibitor; fitted 8.4921 uM
same,outcome,[3],inactive
same,outcome,[4],inactive
same,outcome,[5],inactive
same,outcome,[6],inactive
same,outcome,[7],inactive
same,outcome,[8],inactive
same,max response,[1],6.51% (inactive)
CS(=O)(=O)c1ccc(C2=C(c3ccccc3)C(=O)OC2)cc1,max response,[1],3.44% (inactive)
CC(C)C[C@@H](C(=O)N[C@H](C(=O)OC1CCCC1)c1ccccc1)[C@H](O)C(=O)NO,Potency,[9],inactive
same,outcome,[10],inactive
same,remaining parasite growth % (stronger effect = lower value),[11],3.5%
same,"activity, percent of control",[12],9.3%
CO[C@@H]1C(N(C)C(=O)c2ccccc2)C[C@H]2O[C@]1(C)n1c3ccccc3c3c4c(c5c6ccccc6n2c5c31)C(=O)NC4=O (stereo partly specified),remaining parasite growth % (stronger effect = lower value),[11],110%
same,"activity, percent of control",[12],103%
Cc1cc2c(cc1C1(c3ccc(C(=O)O)cn3)CC1)C(C)(C)CCC2(C)C,outcome,[10],inactive
same,max response,[1],8.43% (inactive)
same,remaining parasite growth % (stronger effect = lower value),[11],101%
same,"activity, percent of control",[12],97.2%
C[C@@H](O[C@H]1OCCN(Cc2n[nH]c(=O)[nH]2)[C@@H]1c1ccc(F)cc1)c1cc(C(F)(F)F)cc(C(F)(F)F)c1,remaining parasite growth % (stronger effect = lower value),[11],16.5%
same,"activity, percent of control",[12],26.1%
COc1ccc2nc3cc(Cl)ccc3c(Nc3cc(CN4CCCC4)c(O)c(CN4CCCC4)c3)c2n1,remaining parasite growth % (stronger effect = lower value),[11],-1.29%
same,"activity, percent of control",[12],-0.214%
CN(C)CC[C@H](CSc1ccccc1)Nc1ccc(S(=O)(=O)NC(=O)c2ccc(N3CCN(Cc4ccccc4-c4ccc(Cl)cc4)CC3)cc2)cc1[N+](=O)[O-],remaining parasite growth % (stronger effect = lower value),[11],11.6%
same,"activity, percent of control",[12],9.74%
O=C(Nc1ccc(OC(F)(F)F)cc1)c1sccc1NCc1ccnc2ccccc12,outcome,[10],inactive
same,max response,[1],8.87% (inactive)
same,remaining parasite growth % (stronger effect = lower value),[11],71.5%
same,"activity, percent of control",[12],75.1%
